Data: PubChem BioAssay
Calls of active or inactive are those of the source.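 The calls were made as follows, unless noted: active = mean inhibition over 43.08%, the solvent-only control mean plus 3 SD; inactive = the rest.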

Tests used:
[1] = biological target: Nuclear receptor coactivator 3 (Homo sapiens) (UniProt Q9Y6Q9); test: SRC3 coactivator transcriptional activity inhibitors, confirmation, cell-based, luminescence, quadruplicate (AID 588792); settings: HEK293 GAL4-SRC3 luciferase reporter, at 3.6 µM, active compounds read high;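 also: 0% = DMSO treated cells and 100% = gossypol at 36 µM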
[2] = test system: transactivating tegument protein VP16 (Human herpesvirus 1), Gal4-VP16 luciferase reporter; test: VP16 transactivation inhibitors, counter-screen for SRC3 inhibitor project, cell-based, luminescence, high throughput (AID 588794; in the data active = inhibition above about 30%); settings: mammalian cells, VP16-driven luciferase reporter luminescence; at 3.6 µM; active compounds read high

Sequence of Nuclear receptor coactivator 3 (Homo sapiens) (Q9Y6Q9 whole entry, looked up, the tested form may be a part): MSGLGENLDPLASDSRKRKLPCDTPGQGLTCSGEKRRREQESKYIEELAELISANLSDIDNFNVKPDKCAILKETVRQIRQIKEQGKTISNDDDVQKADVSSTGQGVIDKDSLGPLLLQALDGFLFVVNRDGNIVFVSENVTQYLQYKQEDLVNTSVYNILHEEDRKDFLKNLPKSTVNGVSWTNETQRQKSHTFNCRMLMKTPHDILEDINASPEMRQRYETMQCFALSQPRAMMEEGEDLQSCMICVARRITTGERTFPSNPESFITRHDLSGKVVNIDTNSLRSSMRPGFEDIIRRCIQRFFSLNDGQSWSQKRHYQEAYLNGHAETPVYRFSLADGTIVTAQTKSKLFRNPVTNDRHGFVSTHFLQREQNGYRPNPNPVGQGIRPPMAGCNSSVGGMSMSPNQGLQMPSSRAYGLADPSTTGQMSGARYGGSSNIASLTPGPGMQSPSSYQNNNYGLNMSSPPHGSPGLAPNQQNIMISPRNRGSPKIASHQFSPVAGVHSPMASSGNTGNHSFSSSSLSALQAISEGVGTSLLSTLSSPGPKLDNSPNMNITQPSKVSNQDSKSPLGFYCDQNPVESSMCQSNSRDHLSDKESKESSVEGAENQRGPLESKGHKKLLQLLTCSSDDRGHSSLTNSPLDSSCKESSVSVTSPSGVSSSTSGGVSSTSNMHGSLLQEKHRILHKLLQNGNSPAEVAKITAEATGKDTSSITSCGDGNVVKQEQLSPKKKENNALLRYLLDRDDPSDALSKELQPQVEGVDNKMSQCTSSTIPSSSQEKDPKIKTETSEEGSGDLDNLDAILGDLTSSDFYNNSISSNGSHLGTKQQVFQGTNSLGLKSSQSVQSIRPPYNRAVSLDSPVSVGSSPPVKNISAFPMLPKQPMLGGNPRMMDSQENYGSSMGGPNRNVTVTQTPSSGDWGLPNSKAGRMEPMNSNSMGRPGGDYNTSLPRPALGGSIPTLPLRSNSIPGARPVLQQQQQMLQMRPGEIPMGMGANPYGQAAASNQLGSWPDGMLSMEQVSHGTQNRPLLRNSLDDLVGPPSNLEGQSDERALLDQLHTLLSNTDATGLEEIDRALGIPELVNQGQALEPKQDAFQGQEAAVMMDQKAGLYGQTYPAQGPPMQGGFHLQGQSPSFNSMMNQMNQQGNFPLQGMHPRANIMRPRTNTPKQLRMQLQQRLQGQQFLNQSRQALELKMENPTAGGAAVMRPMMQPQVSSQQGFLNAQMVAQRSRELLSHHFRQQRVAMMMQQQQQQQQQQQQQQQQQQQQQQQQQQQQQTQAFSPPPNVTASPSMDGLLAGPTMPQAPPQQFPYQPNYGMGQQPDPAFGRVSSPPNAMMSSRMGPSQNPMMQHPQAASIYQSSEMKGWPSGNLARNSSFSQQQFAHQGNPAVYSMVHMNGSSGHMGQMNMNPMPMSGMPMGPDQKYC

Structure (SMILES)	inhibition [1]	inhibition [2]
CCN(CC)c1ccc(/C=N/NC(=O)c2cnccn2)c(O)c1	45.2% (active)	52.3% (active)
COc1cc(/C=C2\SC(=S)N(CCC(=O)NC3CCCC3)C2=O)cc(OC)c1OC	-4.46% (inactive)	9.3% (inactive)
CCOc1ccccc1/C=C/c1onc(C)c1S(=O)(=O)N1CCC(C(=O)N(CC)CC)CC1	5.63% (inactive)	3.37% (inactive)
O=S(=O)(NC1=NCCC1)c1cccc(NS(=O)(=O)c2ccc(OC(F)(F)F)cc2)c1	-6.28% (inactive)	-8.52% (inactive)
CC(=O)c1c(C)[nH]c(C(=O)OCC(=O)Nc2ccc(C)cc2[N+](=O)[O-])c1C	32.4% (inactive)	52.8% (active)
CC(=O)c1ccc(Nc2c3c(nc4ccccc24)CCCC3)cc1	32.7% (inactive)	-3.62% (inactive)
COc1ccc(C(C)=O)cc1CSc1nnc(Nc2ccccc2)s1	9.88% (inactive)	19.3% (inactive)
CC1Cc2cc(-c3csc(NC(=O)Cc4ccccc4)n3)ccc2N1S(C)(=O)=O (stereo unspecified)	23.8% (inactive)	24.3% (inactive)
CCc1ccc(CN(C)C(=O)c2cc(COc3cccc4cnccc34)on2)cc1	18.4% (inactive)	33.7% (active)
CCOC(=O)/C(C#N)=C/c1cc(C)n(-c2ccccc2)c1C	18.5% (inactive)	18.2% (inactive)
Cc1ccc2c(c1)/C(=C/c1ccc(F)cc1)C(=O)N2	7.93% (inactive)	-3.06% (inactive)
CCC(=O)NC(c1cccs1)c1ccc2cccnc2c1O (stereo unspecified)	33.1% (inactive)	25.9% (inactive)
O=C1c2ccc3c4c(ccc(c24)C(=O)N1c1cccc(O)c1)C(=O)N(c1cccc(O)c1)C3=O	30.3% (inactive)	31% (active)
CC(=O)N1CCc2cc(S(=O)(=O)NCCC(=O)NCCc3ccc(Cl)cc3)ccc21	-9.13% (inactive)	1.52% (inactive)
O=C(NNc1ccc(O)cc1)c1ccc(Br)cc1	31.5% (inactive)	63.4% (active)
Clc1ccc2nnnc(-c3ccccc3)c2c1	65.8% (active)	68% (active)
O=C(CSc1nnc(COc2ccc(Cl)cc2)o1)N1CCOCC1	-3.82% (inactive)	-7.96% (inactive)
COc1cc(C(=O)Nc2nc(-c3cccs3)cs2)cc(OC)c1OC	-9.35% (inactive)	-21.8% (inactive)
COc1ccc(Cl)cc1C(=O)Nn1c(-c2cccs2)nc2ccccc2c1=O	25.5% (inactive)	22.1% (inactive)
CCN(CC(=O)Nc1ccc(OC)cc1)C(=O)CSCC(=O)Nc1cc(C)on1	5.34% (inactive)	5.42% (inactive)
NC(=O)c1sc2nc3c(c(-c4ccco4)c2c1N)CCCC3	59.8% (active)	32.4% (active)
COc1ccccc1NC(=O)Nc1nnc(Cc2ccccc2F)s1	5.82% (inactive)	20.4% (inactive)
Nc1nc(NCc2ccco2)nc(N2CCCCCC2)c1[N+](=O)[O-]	-0.71% (inactive)	18% (inactive)
CC(=O)c1ccc(Sc2nnnn2-c2ccccc2)c([N+](=O)[O-])c1	11.4% (inactive)	-10.4% (inactive)
Cc1cccc(OC(=O)NCCOC(=O)N(O)c2ccc(Cl)cc2)c1	4.94% (inactive)	-5.77% (inactive)

Structure (SMILES)	inhibition [1]	inhibition [2]
O=C(Nc1cc(C(=O)N2CCCC2)ccc1N1CCCC1)c1ccccc1F	27.3% (inactive)	13.1% (inactive)
COC(=O)/C(C#N)=C\c1c(OC)[nH]c2ccccc12	18.6% (inactive)	12.4% (inactive)
CCOc1cccc(-n2nnnc2-c2ccc(OC)cc2)c1	7.46% (inactive)	14.6% (inactive)
CCN1/C(=C/c2cc[n+](C)cc2)C=Cc2cc(C)ccc21	17% (inactive)	70.9% (active)
CCC(=O)NC(c1cccs1)c1cc(Cl)c2cccnc2c1O (stereo unspecified)	20.9% (inactive)	25.6% (inactive)
N#Cc1c(NCc2ccccc2)ccnc1Cl	27.5% (inactive)	15.9% (inactive)
O=C(NCC1CCCO1)c1cccc2c1C(=O)c1ccc(N3CCC(Cc4ccccc4)CC3)cc1S2(=O)=O (stereo unspecified)	-2.13% (inactive)	10.6% (inactive)
CCN(CC)S(=O)(=O)c1cc(NC(=O)C(C)OC(=O)c2[nH]c(C)c(C(C)=O)c2C)ccc1C (stereo unspecified)	16% (inactive)	8.36% (inactive)
CCOc1c(Br)cc(CNC2CCCCCCC2)cc1OC	-5.01% (inactive)	-0.26% (inactive)
Cc1ccc(S(=O)(=O)C(C#N)c2nc3ccccc3nc2N2CCN(C)CC2)cc1 (stereo unspecified)	19.1% (inactive)	-2.04% (inactive)
Nc1nc2c(F)cccc2s1	-3.71% (inactive)	0.2% (inactive)
CCCN1CCN(C2CCCCC2NS(=O)(=O)c2ccccc2)CC1 (stereo unspecified)	-7.15% (inactive)	-2.22% (inactive)
O=[N+]([O-])c1ccccc1NC1CCN(Cc2ccccc2)CC1	-4.81% (inactive)	0.87% (inactive)
CC(=O)Nc1ccc(S(=O)(=O)NCCSCc2ccccc2Cl)cc1	12.3% (inactive)	17.1% (inactive)
CN1C/C(=C/c2cccnc2)C(=O)/C(=C/c2cccnc2)C1	23.5% (inactive)	54.1% (active)
COc1ccc2nc(C)cc(Nc3ccc(N4CCN(C)CC4)cc3)c2c1	71.8% (active)	35.3% (active)
COc1cccc(CNCCO)c1OCc1ccccc1	-2.38% (inactive)	8.14% (inactive)
C/C(N)=C(/C#N)C(=O)COC(=O)c1ccc(C#N)cc1	-7.91% (inactive)	-0.63% (inactive)
Cc1cc[n+](C(C)C(=O)c2ccc(-c3ccccc3)cc2)cc1 (stereo unspecified)	8.52% (inactive)	32% (active)
COC(=O)c1c(NC(=O)c2ccccc2)sc(C(N)=O)c1C	26.7% (inactive)	55.4% (active)
C=CCc1cc(C(=O)N2CCCCC2)ccc1O	14.5% (inactive)	19.9% (inactive)
Cc1cc(/C=C2\SC(=S)N(C)C2=O)c(C)n1-c1cccc(O)c1	51.6% (active)	38% (active)
Cc1cccc(NC(=O)c2cc(-c3ccccn3)nc3ccccc23)c1C	-9.5% (inactive)	8.29% (inactive)
Cc1ccc(-c2cn(-c3ccc(OC(F)F)cc3)c3[n+]2CCCCC3)cc1	3.74% (inactive)	23% (inactive)
Cc1cccc(OCC(O)Cn2c(=N)n(CCN3CCCCC3)c3ccccc32)c1 (stereo unspecified)	2.86% (inactive)	20.6% (inactive)

Structure (SMILES)	inhibition [1]	inhibition [2]
Cc1cccc(C2(c3cccc(C)c3)CC2C(=O)Nc2ccc([N+](=O)[O-])cc2O)c1 (stereo unspecified)	7.2% (inactive)	8.99% (inactive)
COc1ccccc1NC(=O)Nc1nnc(Cc2ccc(F)cc2)s1	3.85% (inactive)	9.25% (inactive)
COc1ccc(O)c(-c2[nH]ncc2C(=O)c2ccccc2)c1	26.3% (inactive)	18.6% (inactive)
O=C(COc1ccc(Cl)cc1)NCc1nnc(SCC(=O)NC2CCCCC2)o1	3.51% (inactive)	3.49% (inactive)
CCOC(=O)c1c(NC(=O)COc2cccc3c2CCN(C)C3=O)sc2c1CCC2	-1.43% (inactive)	10.2% (inactive)
O=C(NCCc1cn2ccccc2n1)c1cc(COc2ccc3ncccc3c2)on1	-5.01% (inactive)	18.4% (inactive)
COc1ccccc1C(=O)OCC(=O)c1ccc(CNC(C)=O)s1	10.4% (inactive)	-0.94% (inactive)
COc1ccc(OCc2nn3c(-c4ccco4)nnc3s2)cc1	-8.03% (inactive)	-4.08% (inactive)
COc1ccc(OC)c(N/C=C/C(=O)c2ccccc2)c1	44.8% (active)	17.5% (inactive)
COCCNC(=O)c1cc(-c2ccccn2)nc2ccc(S(=O)(=O)N3CCC(C)CC3)cc12	30.4% (inactive)	0.64% (inactive)
C=CC[C@@H](CC(=O)N(CCO)Cc1ccccc1)C(=O)N[C@@H](C)COC(=O)[C@@H](CC=C)Cc1ccc(F)cc1	5.89% (inactive)	-1.92% (inactive)
O=C(CCc1ccccc1)N/N=C/c1cc(Br)ccc1O	24.5% (inactive)	17.2% (inactive)
CC(C)OP(=O)(OC(C)C)/C(C=O)=N\Nc1ccc([N+](=O)[O-])cc1	7.9% (inactive)	2.13% (inactive)
O=C(Nc1ccc([N+](=O)[O-])cc1)Nc1nc(-c2ccc(Cl)s2)cs1	60.4% (active)	71.6% (active)
Cc1nnnn1/C(=C\c1ccccc1)C(=O)OCC(=O)Nc1cccc(S(=O)(=O)N(C)C)c1	-9.38% (inactive)	13.2% (inactive)
CCc1cccc(CC)c1C(OC(C)=O)c1cccnc1 (stereo unspecified)	-15.7% (inactive)	-7.1% (inactive)
CC(=O)Nc1ccc(C(=O)N/N=C/c2cc(Br)cc(Br)c2O)cc1	6.09% (inactive)	11.2% (inactive)
COc1ccc([N+](=O)[O-])cc1NC(=O)Nc1cccc(Cl)c1	19.4% (inactive)	15.4% (inactive)
Cc1ccc(N/C(N)=N/c2nc(C)cc(C)n2)cc1	-9.39% (inactive)	-6.71% (inactive)
O=C(COc1ccccc1[N+](=O)[O-])Nc1ccc(N2CCN(C(=O)c3cccs3)CC2)cc1	-7.09% (inactive)	7.15% (inactive)
CNCC(C)COc1ccccc1OCc1ccccc1 (stereo unspecified)	2.54% (inactive)	10.4% (inactive)
CCc1ccc([C@@H]2CC(=O)[C@@H]3CN(S(=O)(=O)c4ccccc4C)[C@H](c4ccc(Cl)cc4)C[C@@H]3N2S(=O)(=O)c2ccc(C)cc2)cc1	15.5% (inactive)	4.71% (inactive)
COc1ccc(CNC(=O)c2ccc(Cl)c(S(=O)(=O)N3CCOCC3)c2)cc1OC	12.8% (inactive)	27.5% (inactive)
